This is an account of results in PubChem BioAssay (EPA / NIEHS).

Where a structure was tested more than once in an assay, its records may differ in their call. Calls of active or inactive are those of the source. The calls were made as follows: active = hit-call score of the fitted dose curve at least 0.9, where 1 is the maximum; inactive = score below 0.9.

In general, AC50 refers to the midpoint of the concentration-response curve, whichever way the signal moves.

Hepatocyte nuclear factor 6 (Homo sapiens), sequence (Q9UBC0 whole entry, looked up, the tested form may be a part): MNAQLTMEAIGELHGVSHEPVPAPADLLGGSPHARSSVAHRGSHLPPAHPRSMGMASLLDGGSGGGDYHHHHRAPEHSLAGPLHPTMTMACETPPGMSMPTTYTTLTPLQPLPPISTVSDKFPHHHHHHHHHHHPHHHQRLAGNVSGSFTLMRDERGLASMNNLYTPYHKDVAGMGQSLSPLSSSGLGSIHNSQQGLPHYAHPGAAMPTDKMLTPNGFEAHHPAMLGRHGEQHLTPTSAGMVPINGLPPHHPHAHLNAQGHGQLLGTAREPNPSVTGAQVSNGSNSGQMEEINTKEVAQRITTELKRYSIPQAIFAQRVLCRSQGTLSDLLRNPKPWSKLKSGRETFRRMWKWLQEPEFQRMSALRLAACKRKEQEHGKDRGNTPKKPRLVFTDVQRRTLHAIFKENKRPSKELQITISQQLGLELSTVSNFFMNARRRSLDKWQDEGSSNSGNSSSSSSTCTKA
Hypoxia-inducible factor 1-alpha (Homo sapiens), sequence (Q16665 whole entry, looked up): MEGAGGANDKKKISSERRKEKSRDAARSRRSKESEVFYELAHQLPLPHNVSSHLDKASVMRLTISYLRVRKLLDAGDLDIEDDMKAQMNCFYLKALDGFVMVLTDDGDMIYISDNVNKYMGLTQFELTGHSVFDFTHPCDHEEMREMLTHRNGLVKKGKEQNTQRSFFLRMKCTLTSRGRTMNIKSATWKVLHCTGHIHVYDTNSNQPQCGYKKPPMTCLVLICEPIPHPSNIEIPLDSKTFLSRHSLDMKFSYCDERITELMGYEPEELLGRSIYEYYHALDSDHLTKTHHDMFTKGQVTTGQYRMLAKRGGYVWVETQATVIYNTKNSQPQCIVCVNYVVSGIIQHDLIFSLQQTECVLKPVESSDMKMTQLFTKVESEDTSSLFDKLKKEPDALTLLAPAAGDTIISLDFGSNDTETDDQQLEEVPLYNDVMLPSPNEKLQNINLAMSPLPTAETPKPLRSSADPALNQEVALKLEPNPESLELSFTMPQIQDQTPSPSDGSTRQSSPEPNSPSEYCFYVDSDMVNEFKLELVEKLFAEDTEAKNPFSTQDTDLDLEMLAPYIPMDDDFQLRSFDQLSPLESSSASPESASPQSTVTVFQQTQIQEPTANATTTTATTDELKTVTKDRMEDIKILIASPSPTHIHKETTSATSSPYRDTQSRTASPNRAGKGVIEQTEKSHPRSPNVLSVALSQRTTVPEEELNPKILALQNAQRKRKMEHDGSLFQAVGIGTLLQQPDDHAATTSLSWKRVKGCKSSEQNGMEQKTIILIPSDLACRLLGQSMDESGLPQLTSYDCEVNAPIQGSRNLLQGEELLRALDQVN

Test system in one assay: not listed separately
Nature of the assay: ATG_M_32_CIS: Attagene CIS-FACTORIAL HepG2 Assay for M32 Transcription Factor (Internal Marker) (AID 2282949).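 Also: background control marker of the multiplexed CIS panel rather than a real target.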 The conditions noted are these: HepG2 Attagene cis-factorial M32 reporter, mRNA; actives raise or lower the signal. An outline of the steps:
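HepG2 transfectants (cis-regulated reporter transcription units) dosed 24 h. Reporter mRNA by RT-PCR plus CE, analysed as gain or loss relative to DMSO.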
For the compound `CO/C=C(/C(=O)OC)c1ccccc1Oc1cc(Oc2ccccc2C#N)ncn1`, the compound was called inactive.

For the compound `CON(C)C(=O)Nc1ccc(Cl)c(Cl)c1`, the result was inactive.

`CCOc1cc(Oc2ccc(C(F)(F)F)cc2Cl)ccc1[N+](=O)[O-]`: the outcome was inactive.

With `CNC(=S)S`, the outcome was inactive.

With `Cc1ccc(-c2c(Cl)nc(C#N)n2S(=O)(=O)N(C)C)cc1`, the result was inactive.

On to `COP(=S)(OC)Oc1nc(Cl)c(Cl)cc1Cl`, for which the compound was called inactive.

Consider `CC1COC(Cn2cncn2)(c2ccc(Oc3ccc(Cl)cc3)cc2Cl)O1` (configuration not stated), for which the compound was classed as inactive.

For `Fc1ccc(Oc2ccnc3cc(Cl)cc(Cl)c23)cc1`, the outcome was inactive.

As to `COc1cnc(OC)n2nc(NS(=O)(=O)c3c(OCC(F)F)cccc3C(F)(F)F)nc12`, the call was inactive.

As for `CCNc1nc(Cl)nc(NCC)n1`, the result was inactive.

As for `C#CCOS(=O)OC1CCCCC1Oc1ccc(C(C)(C)C)cc1` (configuration not stated), the result was inactive.

With `OC(c1ccc(Cl)cc1)(c1cncnc1)c1ccccc1Cl` (configuration not stated), the result was inactive.

For the compound `O=C(Nc1ccccc1)Nc1ccnc(Cl)c1`, the outcome was inactive.

For the compound `CCCCOC(=O)c1ccccc1C(=O)OCCCC`, the compound was classed as inactive.

As to `CCCCC(CC)COC(=O)c1ccccc1C(=O)OCC(CC)CCCC` (configuration not stated), the result was inactive.

With `O=C(O)c1nc(Cl)ccc1Cl`, the compound was called inactive.

Regarding `Cc1cc(Cl)ccc1OCC(=O)O`, the call was inactive.

For the compound `COc1nc(NC(C)C)nc(NC(C)C)n1`, the result was inactive.

With `CC1=C(C(=O)Nc2ccccc2)SCCO1`, the compound was classed as inactive.

With `CN(C)C(=S)SSC(=S)N(C)C`, the call was inactive.

As to `CCCCNC(=O)n1c(NC(=O)OC)nc2ccccc21`, the outcome was inactive.

As to `COc1nc(C)nc(NC(=O)NS(=O)(=O)c2ccccc2Cl)n1`, the result was inactive.

For `CCOC(=O)CC(SP(=S)(OC)OC)C(=O)OCC` (configuration not stated), the outcome was inactive.

Turning to `N#Cc1cc(Br)c(O)c(Br)c1`, the compound was classed as inactive.

On to `COP(N)(=O)SC` (configuration not stated), for which the result was inactive.

For `CCNc1nc(Cl)nc(NC(C)C)n1`, the result was inactive.

`CCCN(CCC)c1c([N+](=O)[O-])cc(S(N)(=O)=O)cc1[N+](=O)[O-]`: the call was inactive.

Test system in a further assay: not listed separately
Nature of the assay: ATG_M_06_CIS: Attagene CIS-FACTORIAL HepG2 Assay for M06 Transcription Factor (Internal Marker) (AID 2282950). The conditions noted are these: HepG2 Attagene CIS-FACTORIAL M06 internal marker reporter; actives raise or lower the signal. An outline of the steps: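 Internal background marker within multiplexed cis-reporter HepG2 system. Cells transiently transfected, dosed 24 h; reporter mRNA measured by RT-PCR, HpaI digestion and capillary electrophoresis. Bidirectional fit relative to DMSO.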
As for `CON(C)C(=O)Nc1ccc(Cl)c(Cl)c1`, the call was inactive.

`O=C(O)c1nc(Cl)ccc1Cl`: the compound was classed as inactive.

`CCOC(=O)CC(SP(=S)(OC)OC)C(=O)OCC` (configuration not stated): the result was inactive.

In the case of `CCNc1nc(Cl)nc(NC(C)C)n1`, the call was inactive.

Another assay addresses Hypoxia-inducible factor 1-alpha (Homo sapiens) (UniProt Q16665). Nature of the assay: ATG_HIF1a_CIS: Attagene CIS-FACTORIAL HepG2 Assay for human Hypoxia Inducible Factor 1 (HIF1A) (AID 2282951). The conditions noted are these: HepG2 Attagene cis-factorial HIF1a reporter transcription; actives raise or lower the signal. An outline of the steps:
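Fluorescence intensity of capillary-separated, 6-FAM-labelled reporter amplicons gives mRNA induction in HepG2 cells carrying transfected cis-promoter reporter units; cells exposed 24 h, responses fitted up or down from DMSO.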
Take `CO/C=C(/C(=O)OC)c1ccccc1Oc1cc(Oc2ccccc2C#N)ncn1`: the call was inactive.

On to `CON(C)C(=O)Nc1ccc(Cl)c(Cl)c1`, for which the outcome was inactive.

In the case of `CCOc1cc(Oc2ccc(C(F)(F)F)cc2Cl)ccc1[N+](=O)[O-]`, the compound was classed as inactive.

`CNC(=S)S`: the result was inactive.

For `Cc1ccc(-c2c(Cl)nc(C#N)n2S(=O)(=O)N(C)C)cc1`, the compound was classed as inactive.

With `COP(=S)(OC)Oc1nc(Cl)c(Cl)cc1Cl`, the call was inactive.

Turning to `CC1COC(Cn2cncn2)(c2ccc(Oc3ccc(Cl)cc3)cc2Cl)O1` (configuration not stated), the outcome was inactive.

As to `Fc1ccc(Oc2ccnc3cc(Cl)cc(Cl)c23)cc1`, the compound was called inactive.

Turning to `COc1cnc(OC)n2nc(NS(=O)(=O)c3c(OCC(F)F)cccc3C(F)(F)F)nc12`, the compound was classed as inactive.

Turning to `CCNc1nc(Cl)nc(NCC)n1`, the result was inactive.

With `C#CCOS(=O)OC1CCCCC1Oc1ccc(C(C)(C)C)cc1` (configuration not stated), the AC50 is 2.4 µM (active).

As to `OC(c1ccc(Cl)cc1)(c1cncnc1)c1ccccc1Cl` (configuration not stated), the compound was called inactive.

Consider `O=C(Nc1ccccc1)Nc1ccnc(Cl)c1`, for which the result was inactive.

For `CCCCOC(=O)c1ccccc1C(=O)OCCCC`, the AC50 is 59.5 µM (active) and the compound was classed as inactive.

In the case of `CCCCC(CC)COC(=O)c1ccccc1C(=O)OCC(CC)CCCC` (configuration not stated), the call was inactive.

In the case of `O=C(O)c1nc(Cl)ccc1Cl`, the result was inactive.

In the case of `Cc1cc(Cl)ccc1OCC(=O)O`, the compound was called inactive.

As to `COc1nc(NC(C)C)nc(NC(C)C)n1`, the outcome was inactive.

In the case of `CC1=C(C(=O)Nc2ccccc2)SCCO1`, the compound was called inactive.

For `CN(C)C(=S)SSC(=S)N(C)C`, the compound was classed as inactive.

As to `CCCCNC(=O)n1c(NC(=O)OC)nc2ccccc21`, the outcome was inactive.

Turning to `COc1nc(C)nc(NC(=O)NS(=O)(=O)c2ccccc2Cl)n1`, the call was inactive.

For the compound `CCOC(=O)CC(SP(=S)(OC)OC)C(=O)OCC` (configuration not stated), the concentration at half-maximal activity (AC50) is 24.4 µM (active) and the compound was called inactive.

Regarding `N#Cc1cc(Br)c(O)c(Br)c1`, the outcome was inactive.

As to `COP(N)(=O)SC` (configuration not stated), the result was inactive.

Take `CCNc1nc(Cl)nc(NC(C)C)n1`: the call was inactive.

Turning to `CCCN(CCC)c1c([N+](=O)[O-])cc(S(N)(=O)=O)cc1[N+](=O)[O-]`, the call was inactive.

The next assay addresses Hepatocyte nuclear factor 6 (Homo sapiens) (UniProt Q9UBC0). Nature of the assay: ATG_HNF6_CIS: Attagene CIS-FACTORIAL HepG2 Assay for human Hepatocyte Nuclear Factor 6 (HNF6) (AID 2282952). The conditions noted are these: HepG2 Attagene cis-factorial HNF6 reporter transcription; actives raise or lower the signal. An outline of the steps: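 First, HepG2 cells were transfected with the multiplexed cis reporter library and dosed with chemical for 24 h. Next, RNA was reverse-transcribed, PCR-amplified and fluorescently labelled. Finally, HpaI-digested fragments were read by capillary electrophoresis.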
For `CO/C=C(/C(=O)OC)c1ccccc1Oc1cc(Oc2ccccc2C#N)ncn1`, the call was inactive.

On to `CON(C)C(=O)Nc1ccc(Cl)c(Cl)c1`, for which the result was inactive.

`CCOc1cc(Oc2ccc(C(F)(F)F)cc2Cl)ccc1[N+](=O)[O-]`: the compound was called inactive.

Turning to `CNC(=S)S`, the outcome was inactive.

For the compound `Cc1ccc(-c2c(Cl)nc(C#N)n2S(=O)(=O)N(C)C)cc1`, the result was inactive.

With `COP(=S)(OC)Oc1nc(Cl)c(Cl)cc1Cl`, the result was inactive.

For `CC1COC(Cn2cncn2)(c2ccc(Oc3ccc(Cl)cc3)cc2Cl)O1` (configuration not stated), the compound was classed as inactive.

As for `Fc1ccc(Oc2ccnc3cc(Cl)cc(Cl)c23)cc1`, the compound was called inactive.

For `COc1cnc(OC)n2nc(NS(=O)(=O)c3c(OCC(F)F)cccc3C(F)(F)F)nc12`, the compound was classed as inactive.

In the case of `CCNc1nc(Cl)nc(NCC)n1`, the compound was classed as inactive.

`C#CCOS(=O)OC1CCCCC1Oc1ccc(C(C)(C)C)cc1` (configuration not stated): the compound was called inactive.

In the case of `OC(c1ccc(Cl)cc1)(c1cncnc1)c1ccccc1Cl` (configuration not stated), the compound was called inactive.

As for `O=C(Nc1ccccc1)Nc1ccnc(Cl)c1`, the compound was called inactive.

As for `CCCCOC(=O)c1ccccc1C(=O)OCCCC`, the compound was called inactive.

In the case of `CCCCC(CC)COC(=O)c1ccccc1C(=O)OCC(CC)CCCC` (configuration not stated), the outcome was inactive.

For `O=C(O)c1nc(Cl)ccc1Cl`, the compound was classed as inactive.

On to `Cc1cc(Cl)ccc1OCC(=O)O`, for which the result was inactive.

On to `COc1nc(NC(C)C)nc(NC(C)C)n1`, for which the compound was called inactive.

`CC1=C(C(=O)Nc2ccccc2)SCCO1`: the call was inactive.

Turning to `CN(C)C(=S)SSC(=S)N(C)C`, the call was inactive.

For the compound `CCCCNC(=O)n1c(NC(=O)OC)nc2ccccc21`, the result was inactive.

On to `COc1nc(C)nc(NC(=O)NS(=O)(=O)c2ccccc2Cl)n1`, for which the compound was called inactive.

`CCOC(=O)CC(SP(=S)(OC)OC)C(=O)OCC` (configuration not stated): the compound was classed as inactive.

With `N#Cc1cc(Br)c(O)c(Br)c1`, the compound was classed as inactive.

With `COP(N)(=O)SC` (configuration not stated), the call was inactive.

Consider `CCNc1nc(Cl)nc(NC(C)C)n1`, for which the compound was called inactive.

For `CCCN(CCC)c1c([N+](=O)[O-])cc(S(N)(=O)=O)cc1[N+](=O)[O-]`, the outcome was inactive.
